Source: the supplement of paper PMC7801607

Columns and labels:
CHO = assay: % viability of CHO cells (MTT); higher = less toxic; details: 48 h
Summary of the method: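 CHO cells seeded at 10^6 cells/well were exposed to compound at 2 or 20 µM for 48 h. Survival, as percent of untreated cells, was measured with the colorimetric tetrazolium (MTT) assay.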

HepG2-A16-CD81 = assay: % inhibition of HepG2 viability (CellTiter-Glo); higher = more toxic; details: 5 µM
[1] = tested on: Plasmodium falciparum NF54 stage IV/V gametocytes; assay: % inhibition of gametocyte viability (PrestoBlue); higher = more inhibition; details: 48 h
Summary of the method: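 Compound was tested at 1 or 5 µM against Stage IV/V NF54 gametocytes plated at 100 µL/well (2% gametocytaemia, 5% haematocrit). After 48 h of stationary, hypoxic incubation at 37 °C, 10 µL PrestoBlue was added for 2 h before reading 612 nm fluorescence from 70 µL of transferred supernatant. Gametocyte viability inhibition, as a percentage, was scaled against vehicle and kill controls from a single run.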

[2] = tested on: Plasmodium falciparum NF54 asexual blood stage; assay: % inhibition of asexual blood stage proliferation (pLDH); higher = more inhibition; details: 72 h
Summary of the method: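 In 96-well plates, compound at 2 or 20 µM was added to Plasmodium falciparum NF54 ring-stage cultures (1% haematocrit, 2% parasitaemia). Plates were incubated for 72 h at 37 °C in 4% CO2, 3% O2 and 93% N2, and survival was then read at 620 nm using the parasite lactate dehydrogenase assay. Inhibition of asexual proliferation, expressed as a percentage, was normalised to controls.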

[3] = tested on: Plasmodium falciparum NF54 stage IV/V gametocytes; assay: % inhibition of gametocyte viability (ATP bioluminescence); higher = more inhibition; details: 24 h
Summary of the method: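 Density gradients were used to enrich stage IV/V NF54 gametocytes, which were then seeded into 96-well plates at 30,000 per well with compound at 1 or 5 µM. The plates were incubated at 37 °C for 24 h, and ATP was measured with the Promega BacTiter Glo bioluminescence system. Percent inhibition of gametocyte viability was normalised to the plate controls from a single run.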

[4] = tested on: Plasmodium falciparum NF54 stage IV/V gametocytes; assay: % inhibition of gametocyte viability (luciferase reporter); higher = more inhibition; details: 48 h
Summary of the method: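 Luminescence from 30 µL lysate combined with 30 µL Promega luciferin substrate was recorded on a GloMax-Multi+ reader using 10 s integration. The lysate came from stage IV/V NF54-Pfs16-GFP-Luc gametocytes (2% gametocytaemia, 2% haematocrit) held with compound at 1 or 5 µM for 48 h at 37 °C under stationary, hypoxic conditions. Percent inhibition was normalised against controls run once.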

[5] = tested on: Plasmodium berghei ANKA liver stage in HepG2-A16-CD81; assay: % inhibition of liver stage parasite viability (luciferase); higher = more inhibition; details: 5 µM; 48 h
Experimental: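 Single-concentration screen of the MMV Pandemic Response Box. P. falciparum NF54 asexual blood stages: pLDH assay, 72 h at 37 °C, 2 and 20 µM, n=2. Stage IV/V gametocytes (NF54): luciferase reporter (NF54-Pfs16-GFP-Luc, 48 h), ATP bioluminescence (24 h) and PrestoBlue (48 h) at 1 and 5 µM, n=1. P. berghei liver stage (luciferase in HepG2-A16-CD81, 48 h post infection) at 5 µM, n=4. All normalised to DMSO and kill controls as % inhibition.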
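Throughout, for % inhibition of HepG2 viability (CellTiter-Glo): HepG2-A16-CD81 hepatoma cells plated as in the liver-stage assay but without sporozoites, with DMSO wells as negative and 25 µM puromycin as positive control.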

| Structure (SMILES) | % viability of CHO cells (CHO; 2 µM) [%] | % viability of CHO cells (CHO; 20 µM) [%] | % inhibition of HepG2 viability (HepG2-A16-CD81) [%] | % inhibition of gametocyte viability ([1]; 1 µM) [%] | % inhibition of gametocyte viability ([1]; 5 µM) [%] | % inhibition of asexual blood stage proliferation ([2]; 2 µM) [%] | % inhibition of asexual blood stage proliferation ([2]; 20 µM) [%] | % inhibition of gametocyte viability ([3]; 1 µM) [%] | % inhibition of gametocyte viability ([3]; 5 µM) [%] | % inhibition of gametocyte viability ([4]; 1 µM) [%] | % inhibition of gametocyte viability ([4]; 5 µM) [%] | % inhibition of liver stage parasite viability [5] [%] |
| --- | --- | --- | --- | --- | --- | --- | --- | --- | --- | --- | --- | --- |
| CCOC(=O)N[C@@H]1CC[C@@H]2[C@@H](C1)C[C@H]1C(=O)O[C@H](C)[C@H]1[C@H]2/C=C/c1ccc(-c2cccc(F)c2)cn1 | 72.3 | 62.2 | 7.92 | 15.9 | -0.253 | 42.6 | 71.5 | 17.7 | 33 | 7.62 | 27.4 | 33.5 |
| NC[C@H]1OB(O)c2c(OCCCO)cccc21 | 123 | 109 | -3.46 | 10.1 | < 0 | 6.89 | 18.5 | < 0 | < 0 | < 0 | 2.44 | -16.7 |
| Cc1[nH]c2ccccc2c1CC(=O)N[C@@H](Cc1ccccc1)C(=O)N(C)c1ccccc1 | 80.4 | 56 | 4.27 | 25.2 | 23.6 | -9.75 | 76.5 | 6.25 | < 0 | 1.82 | 1.07 | 8.84 |
| C=C(C)n1c(=O)n(Cc2ccccc2C)c2ccccc21 | 110 | 56.8 | 3.81 | 4.81 | 0.864 | 16.6 | 48.2 | < 0 | < 0 | < 0 | < 0 | 19.1 |
| CC(C)(C)NC(=O)N[C@H](C(=O)N1C[C@H]2[C@@H]([C@H]1C(=O)NC(CC1CCC1)C(=O)C(N)=O)C2(C)C)C(C)(C)C (some centres not stated) | 108 | 50.4 | 9.51 | 4.37 | 8.14 | 36.6 | 73.7 | < 0 | < 0 | < 0 | < 0 | -15.2 |
| O=C(Nc1ncc(Cc2cccc3ccccc23)s1)C1CCCCC1 | 83.3 | 53.3 | 7.25 | 16.9 | < 0 | 22.6 | 42.9 | < 0 | < 0 | < 0 | 0.604 | -13.3 |
| COc1ccc2c(c1)cc(CNC(=O)c1cc3ccccc3o1)n2CC(=O)O | 90.6 | 111 | 3.58 | < 0 | 26 | -3.06 | 7.62 | 1.71 | < 0 | < 0 | < 0 | 24.3 |
| Cc1onc(-c2ccccc2)c1-c1ccc(S(N)(=O)=O)cc1 | 120 | 106 | -1.58 | 12.1 | 41.6 | 48.8 | 77.5 | 1.41 | < 0 | 0.106 | < 0 | 4.19 |
| Nc1nc(O)c2ncn(COC(CO)CO)c2n1 | 83.5 | 59.2 | 3.01 | < 0 | < 0 | 6.2 | 41.8 | < 0 | 0.568 | 7.58 | < 0 | 7.49 |
| Oc1ccc(NCc2ccccc2OCc2ccccc2)cc1 | 97.9 | 103 | -1.04 | < 0 | < 0 | 18.6 | 95 | < 0 | < 0 | < 0 | < 0 | 25.2 |
| Nc1cccc(-c2nc(N)nc(NC3Cc4ccccc4C3)n2)c1 | 96.5 | 75.1 | 12.8 | < 0 | < 0 | -7.13 | 22.3 | < 0 | < 0 | < 0 | < 0 | -38.1 |
| NS(=O)(=O)c1ccc(NC(=O)NC(c2ccccc2)c2ccccc2)cc1 | 258 | 58.6 | 4.57 | < 0 | 7.57 | 3.15 | 82.5 | < 0 | < 0 | < 0 | < 0 | 19.3 |
| Cc1cc(C)n(O)c(=O)c1 | 108 | 109 | -0.333 | < 0 | 3.7 | -9.1 | 4.56 | < 0 | 3.75 | < 0 | < 0 | 15.5 |
| O=C(CCCC(F)(F)F)N1CCC(c2nc(-c3nccs3)no2)CC1 | 113 | 105 | 8.03 | -0.494 | 2.08 | 7.54 | 19.8 | 0.351 | < 0 | < 0 | 8.02 | -0.37 |
| O=C(NCc1ccccc1Cl)c1cnc2ccccc2n1 | 106 | 124 | 5.29 | < 0 | < 0 | 6.58 | 48.8 | < 0 | < 0 | < 0 | < 0 | 12.6 |
| CCn1cc(C(=O)O)c(=O)c2cc(F)c(N3CCNC(C)C3)c(F)c21 (configuration not stated) | 104 | 102 | 0.454 | 34.9 | 43.8 | 36.8 | 28.9 | < 0 | < 0 | < 0 | < 0 | 22.1 |
| Cc1ncc([N+](=O)[O-])n1CC(O)CN1CCOCC1 (configuration not stated) | 106 | 55.4 | -2.47 | < 0 | < 0 | 30.7 | 75.1 | < 0 | < 0 | 0.715 | 1.52 | 25.3 |
| CC(=N)N1CC[C@H](SC2=C(C(=O)O)N3C(=O)[C@@H]([C@@H](C)O)[C@H]3C2)C1 | 85.2 | 33.9 | -4.07 | < 0 | < 0 | 5.77 | 14.6 | < 0 | < 0 | < 0 | 0.678 | 5.53 |
| CC(C)CCN1C(=O)C(C2=NS(=O)(=O)c3cc(NS(C)(=O)=O)ccc3N2)=C(O)[C@@H]2[C@H]3CC[C@H](C3)[C@@H]21 | 99.3 | 109 | 6.58 | 9.05 | 13.6 | 37.2 | 56.6 | < 0 | < 0 | 1.44 | 8.86 | 47.3 |
| CC(C)Nc1ncnc2c1cnn2-c1ccc(Cl)cc1 | 89.8 | 122 | 13.3 | 17.9 | 15.6 | 18.3 | 69.3 | < 0 | < 0 | < 0 | 62.4 | 43.2 |
| CONC(=N)c1ccc(-c2ccc(-c3ccc(C(=N)NOC)cc3)o2)cc1 | 111 | 121 | 2.49 | 11.8 | 9.28 | -3.01 | 1.5 | 0.615 | < 0 | < 0 | < 0 | 4.65 |
